PubChem BioAssay AID1159580 (chemical genetic matrix, 2015)
The campaign covered roughly 5,500 compounds. About 2,000 (36%) were called active. Roughly 18% stayed inconclusive and do not appear here. Cut-off read from the data, not from the text of the source: active = normalized growth mostly below about 0.91 (no sharp cut-off); inconclusive = no clear call, values can overlap the other calls; inactive = mostly above about 0.92. The list shows a part of the results.

Experiment: chemical genetic growth profiling, strain panel (AID 1159580);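 note: tested at 20 µM; growth read once vehicle control cultures reached saturation at 30 °C; 1 = growth at the plate median or of vehicle wells; lower values mean less growth of the strain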
Settings: S. cerevisiae deletion strains, growth OD

Measured: normalized growth

CCCCCCN(CCCCCC)C(=O)Cc1c(-c2ccc(F)cc2)[nH]c2ccccc12
active: locus YNL128W, strain TEP1, active compounds read low 1.12 [resistant] | locus YNL175C, strain NOP13, active compounds read low 1.15 [resistant]
inactive: locus YAL013W, strain DEP1, active compounds read low 1.03 | locus YAL040C, strain CLN3, active compounds read low 1.03 | locus YCL061C, strain MRC1 (second series), active compounds read low 1 | locus YDR363W, strain ESC2, active compounds read low 1.01 | locus YER002W, strain NOP16, active compounds read low 1.02 | locus YGR229C, strain SMI1, active compounds read low 1.04 | locus YMR263W, strain SAP30, active compounds read low 1 | locus YMR307W, strain GAS1, active compounds read low 0.996 | locus YNL224C, strain SQS1, active compounds read low 1.07 | locus YOR083W, strain WHI5 (second series), active compounds read low 1.12 | locus YPL241C, strain CIN2, active compounds read low 1
